The campaign covered roughly 360,000 compounds. About 7,500 (2.1%) were called active. A call without a number means that no potency is given here. Inconclusive results (about 8%) are left out. The sample holds actives, similar compounds and a random draw of the others, so the mix is not that of the screen. The call rests on the fitted dose curve; in most records, active means well fitted cell-killing curve with a large enough effect; inconclusive means small, poorly fitted or top-dose-only effect, or effect the other way, or another doubt; inactive means no such curve, though single readings can be large or run the other way.
Assay: qHTS for induction of synthetic lethality in tumor cells producing 2HG: qHTS for the HT-1080-IDH1KD cell line
Details: HT-1080 IDH1 knockdown viability, ATP luminescence, 48 h; series mostly up to 46.1 µM
Method in brief: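 In this qHTS, HT-1080 cells depleted of IDH1 are exposed for 48 h at 37 °C to compound titrations. Toxicity is scored from CellTiter-Glo luminescence, with DMSO as full viability and medium alone as none.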
Potency means the concentration at half of the fitted maximal effect.

Compound	Potency
CC(C)c1ccc(NC(=O)[C@@H](NC(=O)N2CC(=O)Nc3ccccc32)C(C)C)cc1	13 µM (active)
COc1ccccc1CCNC(=O)C(=O)NCCC1CCCCN1S(=O)(=O)c1cccs1 (centres undefined)	inactive
Cn1c(CC(=O)NNC(=O)c2ccccc2F)nc2ccccc21	inactive
O=c1cc(-c2ccccc2)[nH]c2cc(F)ccc12	4.11 µM (active)
Cc1ccc(-c2nc3ccccn3c2Nc2ccc(F)cc2)o1	inactive
Cc1ccsc1C(=O)OCC(=O)c1cc(C)n(CC2CCCO2)c1C (centres undefined)	inactive
Cc1ccc(S(=O)(=O)N2CCOCC2)cc1NC(=O)c1ccncc1	inactive
O=[N+]([O-])c1ccc(CN2CC(N3CC=CC3)CS2(=O)=O)cc1 (centres undefined)	inactive
CCNC(=O)C1(C)CCCN1C(=O)c1ccc(N(C)C)cc1 (centres undefined)	inactive
CCCSc1nc(NCc2ccco2)c2c3c(sc2n1)COC(C)(CC)C3 (centres undefined)	inactive
COc1cc(NC(=O)c2cncc(-c3ccc(C#N)cc3)c2)cc(C(=O)Nc2cccc(C(F)(F)F)c2)c1	inactive
O=C(NCCN1CCOCC1)C1CCN(S(=O)(=O)c2ccccc2)CC1	inactive
CC1CCCCC1NC(=O)/C(C#N)=C/C=C/c1ccccc1[N+](=O)[O-] (centres undefined)	4.61 µM (active)
COc1ccc(/C=N/NC(=O)CNC(=O)c2ccc(S(=O)(=O)N3CCCC3)cc2)c(OC)c1	inactive
C[C@@H]1CN([C@@H](C)CO)C(=O)CCCn2nncc2CO[C@@H]1CN(C)S(=O)(=O)c1ccc(-c2ccccc2)cc1	inactive
CCOC(=O)C1=C(C)Nc2nc3ccccc3n2C1c1cccs1 (centres undefined)	inactive
CCCC(=O)Nc1ccc2c(c1)nc1n2CCSC1	inactive
O=C(NN=Cc1ccccc1O)NN=Cc1ccccc1O	8.2 µM (active)
Cc1cc(C(=O)CCC(=O)NNC(=O)c2ccccc2O)c(C)s1	inactive
Cn1cc(CN2CCC(C(O)CCc3ccccc3)CC2)c(-c2ccccc2F)n1 (centres undefined)	inactive
CCCCCCCN=C(C)c1ccccc1O	inactive
CC(C)C[C@H](NC(=O)N1CC(=O)Nc2ccccc21)C(=O)N[C@H](Cc1ccccc1)C(=O)O	inactive
O=C(/C=C/c1ccc(Cl)c([N+](=O)[O-])c1)c1ccc(O)cc1	11.6 µM (active)
CC1(C2CC2)NC(=O)N(CC(=O)N2CCN(c3ccccc3F)CC2)C1=O (centres undefined)	inactive

Compound	Potency
O=C(Cc1csc(Nc2nc(=S)[nH]c3ccccc23)n1)NCCCN1CCN(c2cccc(Cl)c2)CC1	20.6 µM (active)
CCc1nc2ccc(C(=O)N(C)Cc3ccco3)cn2c1N(C)C(=O)Cc1ccccc1	inactive
CCn1c(SCC(=O)N2CCCC2=O)nc2ccccc21	inactive
CCCNC(=O)C[C@@H]1CC[C@@H]2[C@H](COC[C@H](O)CN2C(=O)c2cc(Cl)cc(Cl)c2)O1	inactive
O=C(COC(=O)c1ccccc1O)NCc1ccco1	inactive
COc1ccc(C(=O)Nc2ccc(C3(C#N)CCCC3)cc2)cc1OC	inactive
CC(Oc1ccc(Br)cc1)C(=O)NC1CCCCCC1 (centres undefined)	inactive
CSc1ccc(CN2CCC2(C)C(=O)Nc2ccc(C)c(O)c2)cc1 (centres undefined)	inactive
CC(CN1CCOCC1)OC(=O)c1ccc(Cl)cc1Cl (centres undefined)	inactive
CC(=O)Nc1cnc(-c2ccc(O)cc2C)cn1	inactive
Cc1cccc(CN2CCN(C3CN(Cc4cn(Cc5cc(C)cc(C)c5)nn4)S(=O)(=O)C3)CC2)c1 (centres undefined)	inactive
NC(=O)Cn1cc(/C=N\NS(=O)(=O)c2ccccc2)c2ccccc21	inactive
COc1ccccc1CC1(C)C(=O)Nc2ccc(OC(F)(F)F)cc21 (centres undefined)	inactive
Cc1cc(NC(=O)/C=C/C(=O)N(c2ccccc2C)C(C(=O)NC2CCCC2)c2ccc(F)cc2)no1 (centres undefined)	10 µM (active)
COc1cc(/C=C2\Oc3ccc(C#Cc4ccc(O)cc4)cc3C2=O)cc(OC)c1	inactive
O=C(Nc1ccc(Br)cn1)c1ccc([N+](=O)[O-])cc1Cl	inactive
Cc1nc(N2CCOCC2)c2c(C)c(C(=O)Nc3ccc(C(F)(F)F)cc3)sc2n1	20.6 µM (active)
O=c1c2sccc2nc(SCc2cc(=O)n3ccccc3n2)n1-c1ccc(Br)cc1	inactive
Cc1c(CCO)c(=O)[nH]n1C(=O)c1c(F)cccc1F	6.31 µM (active)
Cc1cccc(CN2CCN(C3CN(Cc4ccccc4)S(=O)(=O)C3)CC2)c1 (centres undefined)	inactive
CCOc1ccccc1CNS(=O)(=O)c1cc(-c2cc(C)no2)ccc1C	inactive
CCN1CCC(O)(/C=C/c2ccc(C)cc2)C(C(=O)/C=C/c2ccc(C)cc2)C1 (centres undefined)	11.6 µM (active)
N#CCSc1ccccc1NC(=O)CN1C(=O)NC(CCc2ccccc2)C1=O (centres undefined)	inactive
Cc1ccc(Cc2cnc(N)s2)o1	inactive

Compound	Potency
CN1CCN(C(=O)c2ccc(NC(=O)c3ccc(Br)o3)cc2)CC1	inactive
Cc1cccc(-n2cc(CN3CCN(C(=O)c4ncn[nH]4)CC3)c(-c3cccc(F)c3)n2)c1	inactive
CCCCCCCCn1c2c(c(=N)c3c1CCC3)CCCC2	8.2 µM (active)
C=CCNc1nc(N)c([N+](=O)[O-])c(NC2CCCCC2)n1	inactive
OCCC#Cc1ccc(N2C(c3ccsc3)=Cc3ccc(F)cc3C2c2c[nH]c3ccccc23)cc1 (centres undefined)	25.9 µM (active)
CCCCCC(=O)N1C[C@H](O)[C@@H](n2cc(COC(=O)c3ccccc3)nn2)C[C@@H]1c1ccc(C)cc1	inactive
COc1ccc(S(=O)(=O)NC(=O)C2(C)CCN2C(=O)COc2ccc(Cl)cc2)cc1 (centres undefined)	inactive
Cc1ccc([C@H]2N[C@]3(CCCN(CC4CCCCC4)C3=O)[C@H]3C(=O)N(Cc4ccccc4)C(=O)[C@@H]23)cc1	inactive
COC(=O)C1=C(Nc2ccc(C)cc2)C=C(C)C(C(=O)OC)C1c1ccc(F)cc1 (centres undefined)	11.2 µM (active)
COc1cc(OC)c(C(=O)NCc2ccc3c(c2)OCO3)cc1OC	inactive
Cc1ccc2nc(-c3ccccn3)cc(C(=O)Nc3ccc4c(c3)OCO4)c2c1	inactive
COc1ccc(NC(=O)N(C)C[C@@H]2OCc3cn(nn3)CCCC(=O)N([C@H](C)CO)C[C@H]2C)c(OC)c1	inactive
O=C(C[C@H]1C[C@@H]2c3cc(NC(=O)C4CCC4)ccc3O[C@@H]2[C@H](CO)O1)NC1CCCCC1	inactive
COc1ccc2sc(N(CCCN(C)C)C(=O)c3ccc(S(=O)(=O)N(C)C4CCCCC4)cc3)nc2c1	inactive
N#Cc1c(NC(=O)C2CCCO2)sc2c1CCCCC2 (centres undefined)	inactive
C=C1C(=O)OC2C1CCC(C)=CCCC1(C)OC21 (centres undefined)	11.6 µM (active)
O=C(NCCOc1ccccc1Cl)C(=O)Nc1ccccc1	inactive
Cc1[nH]n(-c2ccc(Cl)cc2)c(=O)c1/C=N/n1c(C)nc2ccccc2c1=O	16.4 µM (active)
COc1cccc(C(=O)Nc2ccc(N3CCN(C(=O)c4ccco4)CC3)cc2)c1	11.6 µM (active)
O=C(/C=C/Sc1ncn[nH]1)c1ccc(Cl)cc1	5.8 µM (active)
CCN1CCC2(CC1)N=C(c1ccc(F)cc1)C(=S)N2C(=O)c1ccc(C)cc1	23.1 µM (active)
COc1ccccc1-c1n[nH]nc1C1=CC(=O)CC(C)(C)C1	inactive
CCCNC(=O)C1(C)CCN(Cc2csc(-c3ccc(Cl)cc3)n2)C1 (centres undefined)	inactive
COc1ccc(-c2c(-c3ccc(OC)cc3O)nc(C)nc2C(F)(F)F)cc1	inactive

Compound	Potency
C[C@H]1CN([C@@H](C)CO)C(=O)c2cc(-c3ccccc3F)cnc2O[C@H]1CN(C)C(=O)C1CCOCC1	inactive
O=C1NC(O)CCN1C1CC(O)C(CO)O1 (centres undefined)	inactive
Nc1nc(NCC2CCCO2)nc(Nc2ccccc2F)c1[N+](=O)[O-] (centres undefined)	inactive
O=C(NCc1cccnc1)c1cc(C2CCCN(C(=O)C3CCCCC3)C2)on1 (centres undefined)	inactive
C=CCn1c(CC(=O)Nc2cccc(OC)c2)nnc1SCC(=O)NC1CCCCC1	inactive
COc1ccc2nc(/N=C(\N)NC(=O)Nc3ccccc3)nc(C)c2c1	inactive
O=C(C(=O)N1CCN(c2ccccc2)CC1)c1ccc2c(c1)OCO2	inactive
O=C(CCN1CCCCC1)Nc1ccc(F)c(F)c1	inactive
CC(C)CC[n+]1ccn(C2=C([O-])c3ccccc3C(=O)/C2=N\S(=O)(=O)c2ccccc2)c1	11.2 µM (active)
CCCCN1C(=O)C(CC(=O)NCc2cccs2)CC(C(=O)N2CCOCC2)=C1C (centres undefined)	inactive
COc1ccc2sc(-c3ccc(N(C)C)cc3)c(-c3ccc4cc[nH]c4c3)c2c1	inactive
COc1cccc(OC)c1C(=O)N1CCN(Cc2ccccc2F)CC1	inactive
COC(=O)c1ccc2nc(-c3ccc(Cl)cc3)c(Cc3cccc(F)c3)n2c1	inactive
CCOC(=O)c1ccc(NC(=O)c2cccnc2)cc1	14.6 µM (active)
COC(=O)COc1cccc2c(=O)n(CC(=O)NCCc3ccc(OC)c(OC)c3)ccc12	inactive
COc1ccc(-c2nn(-c3ccccc3)cc2CN2CCCO2)c(F)c1	inactive
CS(=O)(=O)c1cccc(-c2ccc3nncn3c2)c1	inactive
CCc1nc2ccc(C(=O)Nc3cc(-c4ccccc4)ccc3OC)cn2c1N(CC)CC(=O)N(C)C	inactive
Cc1nc(N2CCOCC2)sc1C(=O)NN	inactive
COc1ccc(-c2cnc3c(c2)C(=O)N([C@H](C)CO)C[C@@H](C)[C@H](CN(C)Cc2ccccc2)O3)cc1	inactive
CCOC(=O)[C@]12CCCC=C1N(CCC1=CCCCC1)C(=O)[C@H](CC(=O)NCCCOC)C2	inactive
Cc1nc2ccccc2nc1CC(O)(c1ccccc1)c1ccccc1	inactive

From PubChem BioAssay AID686971 (National Center for Advancing Translational Sciences (NCATS), 2013)
